Assay outcomes (PubChem)
A selection: hits, their analogues and other compounds. The true share with any hit is near 3.5%.
FBW7 activator: activators of human E3 ligase FBW7; normalized activity (activation), % at 26.1 µM; AlphaScreen FBW7–phospho-cyclin E peptide binding, activator screen; AID 1259310; 0.13% of 650,000 active; Q969H0; in the data active = normalized activity above about 1.9%;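 also: purified mutant Fbw7 with reduced substrate affinity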
TEAD-YAP block: TEAD-YAP interaction inhibition. HEK-TIYL cells, TEAD-Gal4/YAP UAS-luciferase luminescence. inhibition, % at 9.12 µM. 1.4% of 640,000 active; in the data active = inhibition above about 32%;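 also: 0% = median of test compound wells and 100% = reference inhibitor wells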
GPR151 activ: human GPR151 activation. Q8TDV0. PathHunter beta-arrestin GPR151 cells, luminescence. AID 1508602. 1% of 650,000 active. activation, % at 11.2 µM; in the data active = activation above about 4.9%;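 also: 0% = median of compound wells and 100% = cells with positive control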
Target sequence (Q8TDV0 whole entry, looked up): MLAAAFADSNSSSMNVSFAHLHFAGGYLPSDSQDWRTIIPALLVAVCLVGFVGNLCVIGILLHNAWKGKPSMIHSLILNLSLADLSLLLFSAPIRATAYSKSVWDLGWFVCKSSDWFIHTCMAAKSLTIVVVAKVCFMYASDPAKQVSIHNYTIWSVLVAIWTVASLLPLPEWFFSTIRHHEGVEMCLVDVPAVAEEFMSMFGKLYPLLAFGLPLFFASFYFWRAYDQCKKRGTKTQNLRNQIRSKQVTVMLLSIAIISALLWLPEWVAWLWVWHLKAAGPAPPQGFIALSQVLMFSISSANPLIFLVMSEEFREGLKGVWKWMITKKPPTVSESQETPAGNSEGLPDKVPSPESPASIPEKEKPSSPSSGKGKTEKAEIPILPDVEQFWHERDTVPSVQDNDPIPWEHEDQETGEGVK
MITF primary: human MITF inhibition, primary screen; 0.91% of 650,000 active; AlphaScreen MITF homodimerization, bead proximity signal; O75030; inhibition, % at 2.6 µM; in the data active = inhibition above about 50%;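 also: 0% = vehicle wells with protein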
Numbers without * were called inactive.

SMILES	FBW7 activator	TEAD-YAP block	GPR151 activ	MITF primary
CCc1c(C(=O)N/N=C/c2cccc(OC)c2O)nnn1-c1nonc1N	-0.1	74.5*	0.4	20.2
C=CCn1c(SCc2ccc(C)cc2)nc2cc(C(=O)NCc3ccco3)ccc2c1=O	0.3	-1.5	-1.4	18.6
CCOc1ccc(NC(=O)c2cc(OC)nc3ccccc23)cc1	0.2	52.3*	-0.9	6.0
C=CCNC(=O)c1ccc(S(=O)(=O)c2ccc(F)cc2)c([N+](=O)[O-])c1	0.0	34.2*	0.8	13.3
CC[C@@]1([C@@H]2O[C@@H]([C@H]3O[C@@](O)(CO)[C@H](C)C[C@@H]3C)C[C@@H]2C)CC[C@H]([C@]2(C)CC[C@]3(C[C@H](O)[C@@H](C)[C@@H]([C@@H](C)[C@@H](OC)[C@H](C)C(=O)O)O3)O2)O1	0.5	78.7*	0.1	16.4
N=C1/C(=C/c2ccc([N+](=O)[O-])o2)C(=O)N=C2SC(c3ccco3)=NN12	-0.3	7.2	0.1	90.5*
CCOc1ccc(-n2c(CNC(=O)c3ccco3)nnc2SCC(=O)N2N=C(c3ccc(OC)cc3)CC2c2ccc(OC)cc2)cc1 (centres undefined)	0.1	19.6	-1.5	6.7
CC(=O)Nc1ccc(OCC(=O)Nc2cccc(Oc3ccccc3)c2)cc1	0.0	35.8*	0.1	5.7
N#Cc1ccccc1Cn1c(-c2nonc2N)nc2ccccc21	-0.1	-10.3	-0.5	1.8
CCC(C)C(=O)Nc1ccc(S(=O)(=O)Nc2nccc(C)n2)cc1 (centres undefined)	-0.1	-2.1	-0.5	-12.4
Cc1nn2c3c(sc2nc1=O)C(=O)N(c1ccc(F)c(Cl)c1)C3=O	0.6	5.8	-0.2	14.3
Cc1ccc2onc(CNC(=O)Nc3cccc(C)n3)c2c1	-0.1	-11.3	-3.8	0.0
N#Cc1cccc(NC(=O)CSc2nc3ccccc3s2)c1	-0.1	-4.7	-1.6	10.2
O=[N+]([O-])c1ccccc1CN1CCC(N2CCN(c3ccccc3F)CC2)CC1	-0.4	5.5	-0.7	47.1
CC(=O)NC(c1ccc2c(c1)OCO2)c1cc(Cl)c2cccnc2c1O (centres undefined)	-0.8	70.6*	-0.9	33.8
Cc1ccc(/C=N/NC(=O)CNC(=O)c2ccccc2Br)cc1	0.0	46.8*	1.8	-13.4
N=C1/C(=C\c2ccc([N+](=O)[O-])o2)C(=O)N=C2SC(N3CCCCC3)=NN12	-0.2	-1.2	-0.9	67.1*
Cn1c(/C=C/c2cccc(Oc3ccccc3)c2)c([N+](=O)[O-])c(=O)n(C)c1=O	-0.1	45.0*	1.4	4.5
C=CCNC(=S)N/N=C(\C)c1ccc2ccccc2c1	0.2	4.3	0.1	10.1
c1ccc(Nc2nc3nonc3nc2N2CCCCCC2)cc1	0.0	37.1*	1.8	-8.4
CCN(CC)S(=O)(=O)Cc1ccc([N+](=O)[O-])cc1	0.0	-4.9	-1.3	14.3
CCCCCOC(=O)C1=C(C)NC2=C(C(=O)CC(C)(C)C2)C1c1ccc(O)c(OCC)c1 (centres undefined)	0.0	0.3	0.1	-6.5
CC(=O)NC(c1cccc(Cl)c1)c1cc(Cl)c2cccnc2c1O (centres undefined)	-0.8	35.8*	0.3	19.2
Cc1nc(NC(=O)c2ccccc2)sc1-c1csc(Nc2cccc(Cl)c2C)n1	-0.1	-11.1	-6.4	-16.1
O=C(Cc1cccs1)Nc1cccc(-c2ccc(N3CCCCC3)nn2)c1	-0.4	51.5*	-3.5	-9.3
SMILES	FBW7 activator	TEAD-YAP block	GPR151 activ	MITF primary
COc1cc(CO)ccc1OCc1cccc(C(=O)O)c1	0.2	74.0*	-10.2	8.6
CCOC(=O)c1c(NC(=O)c2c(OC)cccc2OC)sc2c1CCC2	0.1	-2.5	-0.3	-7.8
COc1ccccc1C(=O)Nc1cccc(N2CCC(NCCSC)CC2)c1	-0.1	47.4*	-0.7	12.3
O=C(Nc1ccc(-n2ncc3ccc(-c4nn[nH]n4)cc32)cc1)c1ccccc1	-0.1	-6.7	-1.5	-14.4
CCOCCCNc1nc2ccccc2n2nnnc12	0.1	-14.7	-0.7	7.3
COc1ccc(CC(=O)NCc2ccsc2)cc1	0.1	34.7*	1.8	6.0
O=C1CCCN1CCCNc1nc2ncnc(Nc3ccccc3)c2[nH]1	-0.1	-4.2	-2.1	-10.2
COc1ccc2occ(C(=O)COc3ccc(Br)cc3C#N)c2c1	0.7	57.2*	-0.3	-4.0
COc1ccc(CNc2cc(C)nc(Nc3ccc(N4CCOCC4)cc3)n2)cc1	-0.3	37.2*	2.0	8.2
CCCC(NS(=O)(=O)c1ccc(F)cc1)C(=O)O (centres undefined)	0.1	-5.0	-0.7	2.4
O=C(NCCc1ccc(O)cc1)c1ccc2ccccc2c1	-0.2	-45.8	-0.7	-3.1
O=C1NC(c2ccc(-c3ccccc3)cc2)Nc2ccccc21 (centres undefined)	0.0	40.2*	-1.2	-11.8
CC(=O)CSc1ccc(-c2nc3cc(C)c(C)cc3[nH]2)cn1	-0.2	81.4*	-1.3	-4.9
c1ccc(Nc2nc(Nc3ccc4c(c3)OCO4)c3[nH]cnc3n2)cc1	0.0	19.3	2.8	6.2
COc1cccc(Nc2nc(-c3ccc(OC)cc3OC)cs2)c1	-0.1	63.9*	0.8	7.0
O=C(NC1CC1)c1nnn(-c2ccccc2)c1CSc1ncccn1	0.2	-15.2	0.0	-9.1
O=C(NC1CCCCC1)NC1(C(=O)NCCCN2CCOCC2)CCCCC1	1.9*	3.0	-0.4	11.2
COCCNC(=O)C(=O)N/N=C/c1ccccc1O	-1.7	-2.2	-1.3	53.3*
CC1CCCCN1CCCNc1nc2ccccc2c2nc(-c3ccncc3)nn12 (centres undefined)	-0.4	80.0*	0.7	5.3
Nc1ccc2nc3c(c(Cl)c2c1)CCCC3	0.0	33.1*	0.8	8.9
Cc1cc(NC(=O)CSc2nnc(-c3cccs3)n2C)no1	0.2	1.9	1.2	1.6
COc1ccccc1C(=O)NC(=S)Nc1ccc2[nH]c(=O)[nH]c2c1	0.0	-46.6	-0.9	-10.0
COc1ccc(Br)c(C(=O)N/C(=C/c2cccc([N+](=O)[O-])c2)C(=O)Nc2cc(Cl)ccc2C)c1	0.0	10.0	0.2	-6.9
COc1cccc(Nc2nnc(SCC(=O)NNC(=O)c3ccccn3)s2)c1	-0.9	79.3*	0.1	11.0
CCOc1ccccc1NC(=O)CN(c1cc([N+](=O)[O-])ccc1C)S(C)(=O)=O	0.0	-10.5	-0.1	-0.1
SMILES	FBW7 activator	TEAD-YAP block	GPR151 activ	MITF primary
CCC(O)(CC)C(=O)NN(C(=O)OC)c1ccccc1	0.0	-5.7	-0.2	1.5
COc1cc(NC(=O)Cc2nn(C)c(=O)c3ccccc23)cc(OC)c1OC	-0.1	-2.2	-0.4	0.7
CNC(=O)C(NC(=O)c1ccccc1)=C1CCCCC1	-0.1	43.0*	-1.1	-3.4
Cc1cnc(Nc2ccc3ncccc3c2)nc1NCc1cccc(C(F)(F)F)c1	0.0	53.0*	4.5	6.8
O=C(Nc1ccccc1)c1nc[nH]c1C(=O)Nc1ccccc1	-0.1	7.4	-0.1	12.1
CC(=O)Nc1ccc(Nc2nc(Nc3nc4ccccc4n3C)nc3nc[nH]c23)cc1	-0.3	-0.8	-0.7	8.5
O=C1c2ccccc2S(=O)(=O)N1c1ccc(Cl)cc1	0.0	-5.3	0.2	0.9
COC(=O)CC(N)c1ccc2c(c1)OCO2 (centres undefined)	-0.1	1.3	-1.0	10.9
